Shiga toxin inh: inhibitors of Shiga toxin in Vero cells; Vero cells, Shiga toxin protein synthesis inhibition reporter; inhibition, % at 38.7 µM; 290,000 tested, 9.2% active; in the data active means inhibition mostly above about 28%, no sharp cut-off; inactive means mostly below about 43%; further: 0% is about no effect
AmpC no deterg: AmpC beta-lactamase inhibition without detergent | 330,000 tested, 0.52% active | P00811 | Potency, µM (titrated, usually from 57.1 µM), for the others: at the highest dose activity change, negative = inhibition, hits mostly inhibitors | AmpC nitrocefin hydrolysis, absorbance 480 nm, 0.0001% Triton;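 further: potency means the concentration at half of the fitted maximal effect; plate controls were no compound for no effect and no enzyme for full effect; nearly all actives have a fitted effect of over 20% in size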
Target sequence (P00811 whole entry, looked up): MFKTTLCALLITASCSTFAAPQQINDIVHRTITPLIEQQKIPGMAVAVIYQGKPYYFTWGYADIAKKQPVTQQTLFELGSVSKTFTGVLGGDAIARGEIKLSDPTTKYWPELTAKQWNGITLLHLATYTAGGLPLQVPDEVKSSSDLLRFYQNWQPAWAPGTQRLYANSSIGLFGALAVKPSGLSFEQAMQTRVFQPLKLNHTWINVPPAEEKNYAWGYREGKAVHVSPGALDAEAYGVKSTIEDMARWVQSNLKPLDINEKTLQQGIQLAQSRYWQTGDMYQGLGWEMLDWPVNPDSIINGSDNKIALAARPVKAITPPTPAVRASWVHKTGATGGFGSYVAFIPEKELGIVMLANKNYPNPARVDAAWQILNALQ
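AmpC (5.3 nM in the dispensed reagent) in 20 mM phosphate pH 7.0 with 0.01% (detergent screen) or 0.0001% Triton X-100 was preincubated with compounds for 15 min at room temperature. Nitrocefin was then added from an 800 uM solution, and hydrolysis was followed at 480 nm.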
Cycloheximide cs: affects cycloheximide protein synthesis inhibition readout, counter-screen; cell reporter, cycloheximide protein synthesis inhibition counterscreen; max response, %; 300,000 tested, 12% active; in the data active means max response mostly above about 13%, no sharp cut-off; inactive means mostly below about 14%; further: read at 38.3 µM for the half of the compounds with a filed dose; 0% is about no effect
NS1 function inh: influenza NS1 inhibition | Potency, µM (doses to about 46.1 µM), for the others: at the top dose activity, positive = more growth | 270,000 tested, 0.4% active | AID 2326; calls by dose curve; further: potency means the concentration at half of the fitted maximal effect; actives are rising curves; nearly all actives have a fitted effect of over 50% in size
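In this qHTS, NS1 from influenza A is expressed in budding yeast, where it slows growth. Cells are switched from glucose to 2% galactose medium (pH 6.0, -URA), treated with compound, and growth recovery is read at OD600.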
AmpC inh detg: AmpC beta-lactamase inhibition with detergent present. AmpC hydrolysis of nitrocefin, absorbance 480 nm, 0.01% Triton. Potency, µM (top dose mostly 114 µM), without a hit: at the highest dose activity change, negative = inhibition, actives largely listed as inhibitors. 370,000 tested, 0.041% active;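 further: potency means the concentration at half of the fitted maximal effect; 0% = no-compound wells and -100% = no-enzyme wells; nearly all actives have a fitted effect of over 25% in size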
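AmpC (5.3 nM in the dispensed reagent) in 20 mM phosphate pH 7.0 with 0.01% (detergent screen) or 0.0001% Triton X-100 was preincubated with compounds for 15 min at room temperature. Nitrocefin was then added from an 800 uM solution, and hydrolysis was followed at 480 nm.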
* hit, by the source's call; ? = inconclusive; / = not tested or not shown; [ ] = remark or other dose. The entries come from a sample that favours hits as a whole. Unless noted, the call rests on the fitted dose curve; in most records, active means well fitted curve in the direction sought with a large enough effect; inconclusive means small, poorly fitted or top-dose-only effect, or another doubt; inactive means no such curve, though single readings can be large; an effect the other way counts as inactive or inconclusive.

SMILES	Shiga toxin inh	AmpC no deterg	Cycloheximide cs	NS1 function inh	AmpC inh detg
Cc1ccc(C(=O)/C=C/c2ccccc2[N+](=O)[O-])cc1	39.3	-30.1%	27.8*	-9.2%	-0.9%
O=C(CSc1nc2ncccc2[nH]1)c1ccc(F)cc1	28.4	-24.5%	43.0*	-8.3%	-14.0%
CCCc1cc(C(=O)NC(C)C2CCCO2)cs1 (stereo not drawn)	71.4*	-12.2%	40.4*	1.9%	-0.2%
O=C(CSc1ncnc2sc3c(c12)CCCCC3)NCc1ccco1	103.4*	-12.1%	63.1*	-7.5%	3.5%
Cc1ccc2nc(NC(=O)c3cc(=O)c4cc(C)c(C)cc4o3)sc2c1	/	/	/	/	-2.1%
CCCn1c(=O)c2sccc2n2c(CCCC(=O)N3CCN(c4cccc(Cl)c4)CC3)nnc12	/	/	/	/	17.3%
COc1ccccc1N=Cc1nc(-c2ccccc2)oc1OC(C)=O	10.7	-26.8%	7.9	-16.6%	2.3%
c1ccc2nc3ccccc3cc2c1	46.6*	/	39.8*	/	/
Cc1ccc(C)c(NC(=O)Cn2c(=O)oc3cc(S(=O)(=O)NCc4ccccc4)ccc32)c1	/	/	/	/	2.2%
Cc1cc2[nH]c(=O)c3ccccc3n2n1	-12.0	-14.3%	-2.5	-15.9%	-2.0%
Cc1cc(C)c2nc(NNC(=O)c3cc(=O)c4ccccc4o3)sc2c1	27.9	-47.1%	19.3*	4.3%	7.3%
Cc1ccc(NC(=O)c2ccc([N+](=O)[O-])o2)cc1C	107.9*	-7.0%	41.3*	/	?
O=C(/C=C/c1ccccc1[N+](=O)[O-])c1ccccc1Br	47.1*	-4.1%[2.29 µM]	14.1*	-85.5%	0.7%
Nc1nc(N)[n+]([O-])c(N)c1NCO	/	/	/	13.5%	/
O=C(Nc1ccccc1)c1cccc(N2CCCC2=O)c1	40.5*	-23.4%	33.6*	0.8%	-10.1%
COCCNC(=O)c1cc(-c2ccc(OC)c(OC)c2)on1	18.2	-8.3%	20.1*	-7.9%	1.0%
Cc1ccc(OCc2nc(-c3ccccn3)n[nH]2)cc1	52.3	-25.9%	31.7*	-60.3%	-13.5%
COc1ccc(-c2ccc(CO)o2)cc1N	55.2*	-1.3%	30.6*	9.4%	1.8%
Cc1ccc(C)c(OCC(=O)Nc2nc3ccc([N+](=O)[O-])cc3s2)c1	3.5	-17.4%	-2.6	2.0%	-13.4%
Cc1cccc(C)c1NC(=O)CNC(=O)C1CCCN(C(=O)c2ccc(Cl)cc2)C1 (stereo not drawn)	/	17.5%	/	/	9.8%
CCCN(CC1CCCO1)C(=O)c1cc(COc2ccc(F)cc2F)on1 (stereo not drawn)	22.2	83.1%	7.9	-25.3%	1.0%
COc1cc2ccccc2cc1C(=O)NC(=S)Nc1ccc(C(=O)O)cc1	30.2	-23.0%	-0.1	-4.9%	-7.1%
Cc1cccc(-c2nnc(SCC(=O)Nc3cc(C)on3)n2C)c1	-7.9	-4.1%	1.4	-0.5%	2.2%
O=C(NC1CCCCC1)c1cc(-c2ccco2)on1	142.9*	-15.0%	36.4*	-7.4%	0.0%
CCCC(=O)N1CCN(c2ccc(NC(=O)c3ccc([N+](=O)[O-])o3)cc2)CC1	-32.9	2.6%	-18.2	/	3.3%
SMILES	Shiga toxin inh	AmpC no deterg	Cycloheximide cs	NS1 function inh	AmpC inh detg
O=Nc1ccc2oc(=O)ccc2c1	/	/	/	-31.6%	/
Cc1ccc(OCC(=O)Nc2ccc(Cl)c(-c3nc4ncccc4o3)c2)cc1C	/	/	/	/	5.7%
c1ccc(CSCc2ccccc2)cc1	/	-22.6%	/	/	?
C=CCn1c(C)cc(C2=NNC(=NCc3ccccc3)SC2)c1C	110.9*	-20.0%	62.1*	/	3.5%
Cc1nn(C)c2c1c(C(F)(F)F)cc(=O)n2CC(=O)N1CCCCC1C (stereo not drawn)	/	/	/	/	-0.4%
COc1ccccc1C(=O)NC(=O)COC(=O)CNC(=O)c1ccc(Cl)c([N+](=O)[O-])c1	/	-26.0%	/	/	0.0%
CCCC/C=C/[C@@H](c1ccccc1)C1COC(=O)CC1O (stereo partly drawn)	3.0	/	2.0	/	/
Cc1cccc(N=C2NC(=O)/C(=C\c3cccs3)S2)c1	67.5*	-14.4%	33.7*	13.5%	?
Cc1cccc(-c2nnc(SCC(=O)C(C)(C)C)n2C)c1	73.2*	3.3%	36.8*	0.7%	-3.2%
Cc1ccc(C(=O)C(C)OC(=O)c2ccccc2[N+](=O)[O-])cc1 (stereo not drawn)	71.0*	?	50.1*	4.2%	-4.5%

High-throughput results from PubChem BioAssay.
